Only some compounds are listed: those with a hit (about 1.4% of all), similar ones and a draw of the others.
GRK2 inh = inhibitors of human GRK2 displacing RNA aptamer; P25098; bead flow cytometry, FAM-aptamer displacement from GRK2; inhibition of aptamer binding, % at 10 µM; hit rate 0.59% among 330,000; AID 488847;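 active = inhibition of aptamer binding above 40%, roughly 3 SD of noise, on plates passing a quality check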;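 also: median bead fluorescence of bound FAM aptamer so fluorescent compounds give negative values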
APOBEC3G inh = blocks human APOBEC3G single-stranded DNA deamination | inhibition, % at 20 µM | AID 493012 | recombinant A3G, ssDNA deamination FAM/TAMRA fluorescence | hit rate 0.28% among 330,000 | Q9HC16;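 active = inhibition of at least 40% at 20 µM, with no more than 30% in the related APOBEC3A deaminase screen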;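 also: plate controls were DMSO wells with A3G for no effect and wells lacking A3G enzyme for full effect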
Target sequence (Q9HC16 whole entry, looked up): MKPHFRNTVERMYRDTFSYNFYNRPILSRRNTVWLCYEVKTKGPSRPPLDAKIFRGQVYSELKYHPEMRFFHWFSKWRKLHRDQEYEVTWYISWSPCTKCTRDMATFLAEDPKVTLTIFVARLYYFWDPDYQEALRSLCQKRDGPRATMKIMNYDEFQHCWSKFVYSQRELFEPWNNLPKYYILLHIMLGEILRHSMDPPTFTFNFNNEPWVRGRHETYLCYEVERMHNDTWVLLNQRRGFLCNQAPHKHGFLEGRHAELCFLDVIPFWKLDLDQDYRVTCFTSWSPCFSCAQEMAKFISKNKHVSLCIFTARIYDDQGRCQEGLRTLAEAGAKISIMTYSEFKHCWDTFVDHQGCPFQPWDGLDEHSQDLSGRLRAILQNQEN
VLA-4 inh = inhibition in a human VLA-4 binding assay; P13612; VLA-4 expressing cells, ligand binding flow cytometry; inhibition, % (about 7 µM as worked out from the volumes in the protocol); hit rate 0.2% among 330,000; AID 2557; in the data active = inhibition above about 50%
A3A deaminase = human APOBEC3A DNA deaminase inhibition; hit rate 0.41% among 330,000; AID 493011; inhibition, % at 20 µM; recombinant A3A, FAM/TAMRA ssDNA deamination fluorescence;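 active = at least 40% inhibition at 20 µM here, with at most 30% in a related deaminase screen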;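 also: plate controls were A3A with DMSO for no effect and wells lacking A3A enzyme for full effect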
Target sequence (P31941 whole entry, looked up): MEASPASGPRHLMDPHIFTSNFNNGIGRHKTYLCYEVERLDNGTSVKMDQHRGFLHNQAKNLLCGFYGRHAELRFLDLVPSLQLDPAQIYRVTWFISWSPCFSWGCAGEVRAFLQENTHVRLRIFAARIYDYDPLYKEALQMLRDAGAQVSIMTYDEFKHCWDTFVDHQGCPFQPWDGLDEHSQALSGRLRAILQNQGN
VLA-4 allo CP = human VLA-4 allosteric modulation in cherry picked compounds; inhibition, % at 6.7 µM; AID 2813; U937 cells, HUTS-21 LIBS mAb binding, flow cytometry; LDV ligand present at threefold Kd; shares compounds with VLA-4 inh; hit rate 2% among 1,300; in the data active = inhibition above about 40%;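 also: 0% = ligand without compound and 100% = no ligand background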
An asterisk follows results filed as active.

How did CCCCN(CCCNC(=O)C1CCN(S(=O)(=O)N2CCOCC2)CC1)c1ccccc1 do in these assays?
GRK2 inh: 0.0; APOBEC3G inh: 1.5; VLA-4 inh: -4.5; A3A deaminase: -7.1

Results for S=c1nc(-c2ccccc2)n(CCN2CCOCC2)c2c1CCCC2 ?
GRK2 inh: 0.0; APOBEC3G inh: -3.6; VLA-4 inh: -13.1; A3A deaminase: 1.2

What do the screens show for `COc1cc(C2CC(=O)Oc3c(C(CCN4CCCC(C)C4)c4ccc(N(C)C)cc4)c(OC)cc(OC)c32)cc(OC)c1OC` (stereo not drawn)?
APOBEC3G inh: -8.0; A3A deaminase: -4.6

How did Nc1ccc(S(=O)(=O)c2ccccc2)nc1 do in these assays?
GRK2 inh: 4.0; APOBEC3G inh: -8.9; VLA-4 inh: 43.6; A3A deaminase: -3.7; VLA-4 allo CP: -10.2

Results for COc1ccc(CN(C)C(=O)Cn2ccc(NC(=O)OCc3ccccc3)nc2=O)cc1OC ?
GRK2 inh: 2.0; APOBEC3G inh: -6.7; VLA-4 inh: 0.0; A3A deaminase: 1.0

What do the screens show for `CC(C)=N/N=C(/c1ccc([N+](=O)[O-])cc1)C12CN3CN(CN(C3)C1)C2`?
GRK2 inh: 4.0; APOBEC3G inh: -5.4; VLA-4 inh: 41.0; A3A deaminase: -3.6; VLA-4 allo CP: -6.9

What do the screens show for `Cc1ccc2c(c1)c1c(n2CC(O)CNC2CCCCC2)CCCC1` (stereo not drawn)?
GRK2 inh: 0.0; APOBEC3G inh: -6.2; VLA-4 inh: 51.8*; A3A deaminase: -6.0; VLA-4 allo CP: 17.9

Results for c1coc(CNCCCN2CCOCC2)c1 ?
GRK2 inh: 2.0; APOBEC3G inh: -2.9; VLA-4 inh: -3.1; A3A deaminase: 0.8

What do the screens show for `Cc1ccc(C)c(S(=O)(=O)Nc2ccc(C(N)=O)cc2)c1`?
GRK2 inh: 3.0; APOBEC3G inh: -1.2; VLA-4 inh: -5.0; A3A deaminase: -1.0; VLA-4 allo CP: -6.2

What do the screens show for `O=C(c1cc(S(=O)(=O)N2CCOCC2)ccc1F)N(Cc1nnc(-c2ccccc2Cl)o1)C1CC1`?
GRK2 inh: 1.0; APOBEC3G inh: -15.9; VLA-4 inh: -6.4; A3A deaminase: -3.4

Results for NC(=O)NS(=O)(=O)Oc1ccccc1 ?
GRK2 inh: 4.0; APOBEC3G inh: -5.4; VLA-4 inh: 50.4*; A3A deaminase: -3.8; VLA-4 allo CP: -14.7

What do the screens show for `Cc1ccc(S(=O)(=O)N2[C@@H](c3cccc(C)c3)C(C(=O)O)=C[C@H]2C(C)(C)C)cc1`?
GRK2 inh: 4.0; APOBEC3G inh: -5.9; VLA-4 inh: -13.3; A3A deaminase: -3.1; VLA-4 allo CP: 3.3

How did CC1(c2ccncc2)Nc2ccccc2-c2nc3ccccc3n21 (stereo not drawn) do in these assays?
GRK2 inh: 1.0; APOBEC3G inh: -4.4; VLA-4 inh: 51.4*; A3A deaminase: -1.5; VLA-4 allo CP: -1.5

How did O=C(Nc1ccc2oc(-c3ccccc3)nc2c1)c1ccc2c(c1)OCCO2 do in these assays?
GRK2 inh: 0.0; APOBEC3G inh: -0.8; VLA-4 inh: 60.1*; A3A deaminase: -2.2; VLA-4 allo CP: 2.4

Results for CN(C1CCCCC1)S(=O)(=O)c1cccc(C(=O)Nc2ccccn2)c1 ?
GRK2 inh: 2.0; APOBEC3G inh: -4.3; VLA-4 inh: 2.3; A3A deaminase: 1.5

What do the screens show for `COc1c(C(=O)Nc2c(C)n(C)n(-c3ccccc3)c2=O)ccc2ccccc12`?
GRK2 inh: 5.0; APOBEC3G inh: -7.3; VLA-4 inh: -1.1; A3A deaminase: -3.9; VLA-4 allo CP: 0.0

How did COc1ccccc1CNC(=O)C1CCN(c2ncnc3c2nc2n3CCCCC2)CC1 do in these assays?
GRK2 inh: 2.0; APOBEC3G inh: 16.4; VLA-4 inh: 11.6; A3A deaminase: 1.2

Results for O=C(N/N=C/c1ccc(Cl)c([N+](=O)[O-])c1)c1cc(-c2ccccc2)nc2ccccc12 ?
GRK2 inh: 2.0; APOBEC3G inh: -5.9; VLA-4 inh: 56.4*; A3A deaminase: -4.1; VLA-4 allo CP: 5.3

Results for COC(=O)c1ccccc1NC(=O)Nc1ccc(Br)cn1 ?
GRK2 inh: 5.0; APOBEC3G inh: -1.3; VLA-4 inh: 6.6; A3A deaminase: 2.0

Results for COc1ccc(C2c3[nH]c4ccccc4c3C[C@H]3C(=O)N(C4CCN(Cc5ccccc5)CC4)CC(=O)N23)cc1OC (stereo partly drawn) ?
GRK2 inh: 0.0; APOBEC3G inh: -8.5; VLA-4 inh: -5.6; A3A deaminase: -4.0

What do the screens show for `COc1cc(-c2nc(-c3ccccc3)c(-c3ccc(F)cc3)[nH]2)cc2c1OCO2`?
GRK2 inh: 0.0; APOBEC3G inh: -6.7; VLA-4 inh: 28.7; A3A deaminase: -1.4

What do the screens show for `CSc1cccc(N2C(=O)C3CCCN3C2=S)c1` (stereo not drawn)?
GRK2 inh: 2.0; APOBEC3G inh: -3.7; VLA-4 inh: 47.3; A3A deaminase: -3.3; VLA-4 allo CP: -13.4

What do the screens show for `CC1CCN(CC(O)COC2CC(C)CC(C)(C)C2)CC1` (stereo not drawn)?
GRK2 inh: 0.0; APOBEC3G inh: -10.8; VLA-4 inh: 1.1; A3A deaminase: -4.0

How did CC(C)NC(=O)CCCC(=O)NC(C)C do in these assays?
GRK2 inh: 4.0; APOBEC3G inh: -8.9; VLA-4 inh: 42.0; A3A deaminase: -4.9; VLA-4 allo CP: -10.2

How did CCOC(=O)N1CCc2c(sc(NC(=O)CN3CCOCC3)c2C#N)C1 do in these assays?
GRK2 inh: 3.0; APOBEC3G inh: 9.7; VLA-4 inh: -5.1; A3A deaminase: 3.5

How did CCOc1ccc(S(=O)(=O)Nc2ccc(Cl)cn2)c(C)c1C do in these assays?
GRK2 inh: 5.0; APOBEC3G inh: -1.9; VLA-4 inh: 8.0; A3A deaminase: 1.7

Results for CCOC(=O)c1sc2nc(N3CCOCC3)c3c(c2c1N)CCCC3 ?
GRK2 inh: 0.0; APOBEC3G inh: -8.4; VLA-4 inh: -8.2; A3A deaminase: -8.3

What do the screens show for `Cc1ccccc1N1CCN(C2CCCN(C(=O)c3ccccn3)C2)CC1` (stereo not drawn)?
GRK2 inh: 0.0; APOBEC3G inh: -3.7; VLA-4 inh: 13.4; A3A deaminase: -4.1

Results for COc1ccc(N=Cc2sc3ccccc3c2Cl)cc1 ?
GRK2 inh: 1.0; APOBEC3G inh: -4.6; VLA-4 inh: -10.5; A3A deaminase: -4.5

Results for O=C1C(Cc2ccc(O)cc2)NC(=S)N1c1ccccc1 (stereo not drawn) ?
GRK2 inh: 0.0; APOBEC3G inh: -4.6; VLA-4 inh: 2.6; A3A deaminase: -1.0

How did O=c1c2c3c(sc2nc(NCCO)n1Cc1ccco1)CCCCC3 do in these assays?
GRK2 inh: 4.0; APOBEC3G inh: -5.8; VLA-4 inh: 6.1; A3A deaminase: -2.8

Results for O=C(COc1ccccc1)NCc1nnc2c3ccccc3c(-c3ccccc3)nn12 ?
GRK2 inh: 4.0; APOBEC3G inh: -6.9; VLA-4 inh: 55.7*; A3A deaminase: 1.9; VLA-4 allo CP: 0.6

How did Cc1ccc(S(=O)(=O)N2[C@@H](c3ccc(C(C)C)cc3)C(C(=O)O)=C[C@H]2C(C)(C)C)cc1 do in these assays?
GRK2 inh: 0.0; APOBEC3G inh: -6.7; VLA-4 inh: 29.0; A3A deaminase: -4.3; VLA-4 allo CP: 8.8

Results for CCOC(=O)N1CCC2(CC1)CC(=O)c1cc(O)ccc1O2 ?
GRK2 inh: 0.0; APOBEC3G inh: 2.4; VLA-4 inh: 109.4*; A3A deaminase: 1.5; VLA-4 allo CP: 10.4

What do the screens show for `Clc1cccc2c3c([nH]c12)CCNC3`?
GRK2 inh: 0.0; APOBEC3G inh: -5.1; VLA-4 inh: 1.8; A3A deaminase: -2.6

Compound activity as filed in PubChem BioAssay.
